Screens: PubChem, several laboratories
CYP2C19 inhib = blocks human cytochrome P450 2C19. P33261. CYP2C19 Supersomes, luciferin-H EGE luminescence, 30 min. inhibition, % at 5 µM. hit rate 21% among 96,000;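 active = CYP2C19 inhibition above a set limit at 5 µM in the primary screen, cut at about 50% in these data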
CYP2C19 activ = increases human CYP2C19 enzyme activity. P33261. activation factor at 5 µM. 96,000 tested, under 10 active. recombinant CYP2C19, luciferin-H EGE luminescence; active compounds read high; 0 = fully inhibited enzyme, 1 = untreated enzyme;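 active = activation factor of at least 2 at 5 µM in the primary screen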
CYP2C9 inhib = blocks human cytochrome P450 2C9 | P11712 | CYP2C9 Supersomes, luciferin-H conversion, luminescence | inhibition, % at 5 µM | hit rate 20% among 96,000 | AID 777;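 active = blocking of liver enzyme CYP2C9 beyond about 50% at 5 µM, limit read from the data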
Target sequence (P11712 whole entry, looked up): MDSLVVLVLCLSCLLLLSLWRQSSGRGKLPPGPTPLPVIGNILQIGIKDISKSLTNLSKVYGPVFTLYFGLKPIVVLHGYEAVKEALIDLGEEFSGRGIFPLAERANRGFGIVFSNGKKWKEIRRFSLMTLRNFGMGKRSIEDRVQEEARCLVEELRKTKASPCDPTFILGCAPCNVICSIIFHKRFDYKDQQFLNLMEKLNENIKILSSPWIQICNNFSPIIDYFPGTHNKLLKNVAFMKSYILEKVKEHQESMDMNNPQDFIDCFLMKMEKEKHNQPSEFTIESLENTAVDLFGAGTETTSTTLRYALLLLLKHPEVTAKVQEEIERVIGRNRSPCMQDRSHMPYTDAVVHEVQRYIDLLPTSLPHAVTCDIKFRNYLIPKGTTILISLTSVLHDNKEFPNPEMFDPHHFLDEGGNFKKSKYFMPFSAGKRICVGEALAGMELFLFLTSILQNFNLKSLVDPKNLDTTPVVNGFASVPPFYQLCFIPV
F-actin modifier = modifiers of cytoskeleton assembly. inhibition, % at 2 µM. hit rate 0.18% among 91,000. HUVEC TNFa F-actin phalloidin imaging, high content;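 active = inhibition above the batch mean plus 3 SD and confirmed as a hit by visual image inspection, cut at about 30% in these data, passing the limit was not always enough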
CYP2C9 act = increases human cytochrome P450 2C9 activity | recombinant CYP2C9, luciferin-H conversion, luminescence; active compounds read high; factor 1 = untreated enzyme, 0 = blocked | activation factor at 5 µM | hit rate 1.4% among 96,000;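 active = activation factor of 2 or more for CYP2C9 at a 5 µM dose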
E-sel TNF inh = blocks E-selectin expression induced by TNF alpha. HUVEC TNFa-induced E-selectin immunofluorescence, high content. inhibition, % at 2 µM. hit rate 0.71% among 120,000. AID 1246;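 active = inhibition above the batch mean plus 3 SD, and confirmed as a hit on visual image review, cut at about 43% in these data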
Hits are given with their value; n = inactive; x = no result given. Shown are actives, neighbours in structure and some others; about 22% of the full set was active somewhere.

SMILES	CYP2C19 inhib	CYP2C19 activ	CYP2C9 inhib	F-actin modifier	CYP2C9 act	E-sel TNF inh
COCCn1nnnc1C(c1cccs1)N1CCN(c2nc3ccccc3s2)CC1 (stereo not drawn)	82.3	n	89.2	n	n	n
Cc1nn(-c2ccccc2)c2[nH]c(=O)c(CNc3ccc4c(c3)OCCO4)cc12	n	n	61	n	n	n
CCn1nnnc1SCCSc1nnnn1CC	n	n	n	n	n	n
Cc1nnc(Sc2nc3c(c(=O)n(C)c(=O)n3C)n2Cc2ccc(Cl)cc2)s1	x	x	x	x	x	n
Cc1cccc(Nc2nnc(SCC3CCCCO3)s2)c1 (stereo not drawn)	x	x	x	x	x	n
CCOC(=O)C1CCCN(C(=O)c2cc(Nc3ccc(OC)cc3)nc3ccccc23)C1 (stereo not drawn)	n	n	76.8	n	n	n
COCC(C)n1c(SCC(=O)NCCC2=CCCCC2)nc2ccccc2c1=O (stereo not drawn)	84	n	87	n	n	x
CCOC(=O)c1cc(C)n(-c2c(C)n(C)n(-c3ccccc3)c2=O)c1C	n	n	n	x	n	n
Cc1ccc(S(=O)(=O)N2CCN(Cc3ccccc3C(F)(F)F)CC2)cc1	n	n	n	n	n	n
COc1ccc(CC(C(=O)Nc2cccc(F)c2)c2nn[nH]n2)c(OC)c1 (stereo not drawn)	n	n	n	n	n	x
O=C(NC(Cc1ccccc1)C(=O)O)c1ccc(S(=O)(=O)N2CCCC2)cc1 (stereo not drawn)	n	n	n	n	n	n
Cc1ccc(S(=O)(=O)C2(C(=O)NCc3ccc4c(c3)OCO4)CC2)cc1	69	n	64	x	n	n
COc1ccc(C(C[N+](=O)[O-])c2c(-c3ccccc3)cc3ccccn23)c(OC)c1 (stereo not drawn)	n	n	70.5	n	n	n
Cc1ccc(NC(=S)c2nc3ccccc3[nH]2)cc1	89.1	n	n	n	n	n
CCCNC(=O)N1CCC(C(=O)c2ccc(Cl)cc2)CC1	n	n	n	n	n	n
CCOC(=O)CCC(=O)N1CCNC(=O)C1	n	n	n	x	n	n
COc1ccc(CNCC(O)(c2ccccc2)c2ccc(Cl)cc2)cc1 (stereo not drawn)	82	n	58	x	n	x
O=C(CSCc1ccccc1Cl)Nc1ccc2c(c1)OCCO2	n	n	60	n	n	n
Cc1ccc(C=NCc2ccncc2)c(O)c1	75.5	n	72.0	x	n	n
Cc1ccccc1NC(=S)N1CCN(Cc2ccccc2)CC1	x	x	x	x	x	n
CCCCCNC(=O)CSC1=N/C(=C\c2ccc(Cl)c(Cl)c2)C(=O)N1CC	n	n	n	n	n	x
COC(=O)c1ccccc1NC1c2ccccc2C(=O)N1c1cccnc1 (stereo not drawn)	n	n	n	x	n	n
CC(C)(C)Cc1nnc(NC(=O)Cc2cccs2)s1	x	x	x	x	x	n
CN(C1CCCCC1)S(=O)(=O)Cc1ccccc1	54	n	n	x	n	n
Cc1ccc(-c2nc(CSCC(=O)NCCCN3CCOCC3)c(C)o2)cc1	n	n	n	n	n	n
SMILES	CYP2C19 inhib	CYP2C19 activ	CYP2C9 inhib	F-actin modifier	CYP2C9 act	E-sel TNF inh
C=CCSC1=C(C#N)C2(CCCCC2)C(C#N)C(=O)N1 (stereo not drawn)	58	n	83	x	n	x
COc1ccc(S(=O)(=O)N2CCCC(C(=O)Nc3cccc(C(C)=O)c3)C2)cc1 (stereo not drawn)	n	n	n	n	n	n
CCn1c(COc2ccccc2C)nnc1SCC(=O)Nc1ccc2c(c1)OCCO2	n	n	n	n	n	n
C[C@@H](C(=O)NCCc1c[nH]c2ccccc12)[C@H]1C[C@]1(C)[C@H](NC(=O)OCc1ccccc1)c1ccccc1	x	x	x	x	x	n
COc1cc(S(=O)(=O)N2CCCCCC2)ccc1Cl	98	n	n	n	2.4	n
CCOCCCNC(=S)N1CCCN(c2nc3c(C)c(C)ccc3cc2C#N)CC1	x	x	x	x	x	n
CC(=O)N1CCN(C(=S)c2ccc([N+](=O)[O-])cc2)CC1	51	n	n	n	n	n
COc1cccc(C2C(C#N)=C(N)Oc3cc(C)oc(=O)c32)c1OC (stereo not drawn)	n	n	74	x	n	n
CCOC(=O)C1CCN(c2c(NCc3ccc(C(=O)NCCC(C)C)cc3)c(=O)c2=O)CC1	n	n	59	n	n	x
CN(C)S(=O)(=O)c1ccc2nnn(OCC(=O)NC34CC5CC(CC(C5)C3)C4)c2c1	x	x	x	x	x	n
O=C(Nc1cccc(F)c1)c1ccc(Br)o1	x	x	x	x	x	n
N#Cc1ccc(CSc2nnc(COc3ccccc3)n2-c2ccccc2)cc1	76.3	n	66.7	n	n	x
CCOC(=O)c1c(NC(=O)C(Sc2ccccc2)c2ccccc2)sc(C(=O)N(C)C)c1C (stereo not drawn)	x	x	x	x	x	n
C/C(=N\NC(=O)c1c(Cl)c(C)nn1C)c1ccc(NC(=O)COc2ccc(Cl)cc2C)cc1	n	n	66	n	n	n
CCOC(=O)C1CCN(C(=O)COc2ccc(Br)cc2)CC1	82	n	65	n	n	n
CC(CN1CCOCC1)OC(=O)c1ccc2c(c1)OCCO2 (stereo not drawn)	n	n	n	n	n	n
O=C(Cc1cccs1)N1CCCC(c2nc3c(nnn3Cc3ccccc3Cl)c(=O)[nH]2)C1 (stereo not drawn)	66	n	91	n	n	n
CCOc1ccc(CCNC(=O)Cn2c(=O)oc3ccccc32)cc1OCC	84.1	n	61.8	n	n	n
COc1ccccc1NC(=O)C(=O)Nc1ccccn1	n	n	n	n	2.3	x
Cc1cccc(NC(=O)c2cccc(NS(=O)(=O)c3ccc(Cl)cc3)c2)c1	99	n	97	n	n	n
CCN(CC)S(=O)(=O)c1ccc(C(=O)Nc2cc(C)cc(C)c2)cc1	n	n	n	n	n	x
CCOC(=O)C1CCN(C(=O)CCS(=O)(=O)c2ccc3c(c2)CCN3C(=O)CC)CC1	x	x	x	x	x	n
CCOC(=O)C1=C(C)N(C)C(=O)NC1c1cc2c(cc1Br)OCO2 (stereo not drawn)	62	n	n	n	n	x
COc1ccc(F)cc1S(=O)(=O)N1CCC(C(N)=O)CC1	n	n	n	n	2.4	n
Nc1nc(-c2ccc(Br)s2)c(Br)s1	n	n	n	n	n	n
SMILES	CYP2C19 inhib	CYP2C19 activ	CYP2C9 inhib	F-actin modifier	CYP2C9 act	E-sel TNF inh
CCc1nnc(NC(=O)C2CCN(S(=O)(=O)Cc3ccccc3)CC2)s1	x	x	x	n	x	n
CN(C)c1ccc(/C=N/c2cc(-c3ccccc3)nn2-c2ccccc2)cc1	n	n	52	n	n	n
CC(=O)N(Cc1ccccc1)c1ccc(C(=O)O)cc1	n	n	n	n	n	x
Clc1cccc(-c2nc(-c3ccccn3)no2)c1	51.4	n	n	n	n	n
Cc1ccc2c(COC(=O)c3c(C)noc3C)cc(=O)oc2c1	x	x	x	x	x	n
COc1ccccc1N1CCN(C(=O)CSc2nnc3n2C(C)(C)Cc2ccccc2-3)CC1	92.2	n	n	n	n	n
Cc1ccccc1C(=O)NC(NC(=O)c1ccccc1C)c1cccc([N+](=O)[O-])c1	x	x	x	x	x	n
CCOC(=O)N1CCC(n2c(SCC(=O)Nc3ccccc3OC)nc3ccccc3c2=O)CC1	90	n	95	n	n	n
CCOC(=O)NC(=O)CSc1nc(C)cc(C)c1C#N	58	n	n	x	n	x
CC(=O)Nc1ccc(OCC(=O)c2ccc(C)cc2C)cc1	72	n	n	n	n	n
